The nature of assay [1]: cAMP Responsive Elements (CRE) small molecule antagonists, cell-based qHTS assay: qHTS cell viability counter screen (AID 2060913). Also: nearly all actives have a fitted effect of over 40% in size. A digest of the protocol:
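HEK293T CRE-bla, 2,000 cells/well, 18 h preincubation; cpd in DMSO + NKH477 0.25 uM final, 3 h 37 C/5% CO2; LiveBLAzer 2 h RT, then CellTiter-Glo 30 min RT, luminescence.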
A general note: Quantitative high-throughput screening tests each substance at several concentrations.

Assay [2] is described as follows: cAMP Responsive Elements (CRE) small molecule agonists, cell-based qHTS assay: qHTS cell viability counter screen (AID 2060914). Also: nearly all actives have a fitted effect of over 50% in size. A digest of the protocol:
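In the same wells as the reporter read, viability of CRE-bla HEK 293T cells was quantified by CellTiter-Glo luminescence after a 3 h compound exposure.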

Results on 54 molecules are retold here after PubChem BioAssay (Tox21).

Records with an inconclusive call do not appear. Values without a mark were called inactive. Calls of active or inactive are those of the source. Calls follow the shape of the dose curve; as a rule, active = well fitted cell-killing curve with a large enough effect in the repeat runs; inconclusive = weak or mixed curves, or effect the other way; inactive = flat fitted curve, though single readings scatter.
% is scaled to controls: 0 for no effect and ±100 for the full control effect.

Regarding `CCOC(=O)CCC(=O)OCC`, the Potency result in assay [1] and in assay [2] was “inactive” each time.

`CCCCC(=O)OCC(=O)[C@H]1[C@H](C)C[C@H]2[C@@H]3C[C@H](F)C4=CC(=O)C=C[C@]4(C)[C@@]3(F)[C@@H](O)C[C@@]21C`: the Potency entry in assay [1] and in assay [2] was “inactive” each time.

For the molecule `O=C(c1ccccc1)c1ccc(Cl)cc1`, the Potency entry in assay [1] and in assay [2] was “inactive” in each case.

As to `CCC(O)OC(O)CC` (stereo not drawn), the Potency entry in assay [1] and in assay [2] was “inactive” in each case.

For `C1COCCO1`, the Potency result in assay [1] and in assay [2] was “inactive” each time.

For `CCNC(=O)N1CCN(CCCC(c2ccc(F)cc2)c2ccc(F)cc2)CC1`, the Potency entry in assay [1] and in assay [2] was “inactive” throughout.

With `CCN[C@H]1CN(CCCOC)S(=O)(=O)c2sc(S(N)(=O)=O)cc21`, the Potency result in assay [1] and in assay [2] was “inactive” in each case.

Take `CC(=O)Nc1ccc(/C=N/NC(N)=S)cc1`: the Potency entry in assay [1] and in assay [2] was “inactive” throughout.

Take `CC#N`: the Potency result in assay [1] and in assay [2] was “inactive” each time.

For `CCCCCCCCCCCCOCCOS(=O)(=O)O`, the Potency entry in assay [1] and in assay [2] was “inactive” each time.

As for `c1ccc(C(O[C@H]2CCCN(CCc3ccc4c(c3)OCO4)C2)c2ccccc2)cc1`, the Potency result in assay [1] and in assay [2] was “inactive” each time.

Take `C=Cc1ccccc1C=C`: the Potency entry in assay [1] and in assay [2] was “inactive” throughout.

For `C=CC(=C)CC/C=C(\C)CCC=C(C)C`, the viability change, negative = cytotoxic in assay [1] was 13.3% [at 18.9 µM]. Further, in assay [2], the activity change, negative = cytotoxicity was -3.29% [at 18.9 µM].

On to `CC(C)(C)c1cc(CCC(=O)OCC(COC(=O)CCc2cc(C(C)(C)C)c(O)c(C(C)(C)C)c2)(COC(=O)CCc2cc(C(C)(C)C)c(O)c(C(C)(C)C)c2)COC(=O)CCc2cc(C(C)(C)C)c(O)c(C(C)(C)C)c2)cc(C(C)(C)C)c1O`, for which the Potency entry in assay [1] and in assay [2] was “inactive” throughout.

For `CC(=O)SCc1ccco1`, the Potency result in assay [1] and in assay [2] was “inactive” in each case.

With `O=C(O)COC(=O)Cc1ccccc1Nc1c(Cl)cccc1Cl`, the Potency entry in assay [1] and in assay [2] was “inactive” throughout.

As to `CC1=C2[C@@H]([C@H](C)CC[C@H]2/C=C(\C)C(=O)O)[C@H](O)C1`, the Potency entry in assay [1] and in assay [2] was “inactive” each time.

In the case of `CCCCCCCOC(=O)c1ccccc1C(=O)OCCCCCCC`, the Potency entry in assay [1] and in assay [2] was “inactive” each time.

For `CCOC(=O)[C@H](CCc1ccccc1)N[C@@H](C)C(=O)N(CC(=O)O)C1Cc2ccccc2C1`, the Potency entry in assay [1] and in assay [2] was “inactive” throughout.

`COC(=O)C1=C(C)NC(C)=C(C(=O)O[C@@H]2CCCN(Cc3ccccc3)C2)[C@@H]1c1cccc([N+](=O)[O-])c1`: the Potency result in assay [1] and in assay [2] was “inactive” each time.

In the case of `CCC1CCC(CCC(=O)O)C1` (stereo not drawn), the Potency entry in assay [1] and in assay [2] was “inactive” each time.

Take `CCOC(=O)C(C)Oc1ccc(Oc2nc3ccc(Cl)cc3o2)cc1` (stereo not drawn): the Potency entry in assay [1] and in assay [2] was “inactive” each time.

On to `OC[C@@H](O)[C@@H](O)[C@H](O)[C@H](O)CO`, for which the Potency entry in assay [1] and in assay [2] was “inactive” each time.

Regarding `Cc1cccc(C(C)(C)C)c1O`, the Potency result in assay [1] and in assay [2] was “inactive” throughout.

Regarding `Cn1c(=O)[nH]c2ncn(C)c2c1=O`, the Potency entry in assay [1] and in assay [2] was “inactive” in each case.

With `O=C(O)CCCCCCCC(=O)O`, the Potency entry in assay [1] and in assay [2] was “inactive” throughout.

Take `CCC(N)(CO)CO`: the Potency result in assay [1] and in assay [2] was “inactive” in each case.

Consider `COc1c(Br)cc(Br)c(C)c1Br`, for which the Potency entry in assay [1] and in assay [2] was “inactive” in each case.

For `ClC(Cl)(Cl)c1ccc(C(Cl)(Cl)Cl)cc1`, the Potency result in assay [1] and in assay [2] was “inactive” in each case.

On to `CCCCc1cc2ccccc2c(OCCN(C)C)n1`, for which the Potency entry in assay [1] and in assay [2] was “inactive” in each case.

As to `Cc1cccn2c(=O)c(-c3nnn[nH]3)cnc12`, the viability change, negative = cytotoxic in assay [1] was -1.68% [at 18.9 µM]. Also, the activity change, negative = cytotoxicity in assay [2] is -13.9% [at 18.9 µM].

`Nc1cccc([N+](=O)[O-])c1`: the Potency result in assay [1] and in assay [2] was “inactive” each time.

For `COC(=O)CS`, the Potency entry in assay [1] and in assay [2] was “inactive” throughout.

In the case of `CC(C)(O)C(=O)c1ccc(OCCO)cc1`, the Potency result in assay [1] and in assay [2] was “inactive” each time.

With `NCc1ccc(S(N)(=O)=O)cc1`, the Potency entry in assay [1] and in assay [2] was “inactive” in each case.

For the molecule `CC(CN(C)C)C(C)(O)Cc1ccc(Cl)cc1` (stereo not drawn), the Potency result in assay [1] and in assay [2] was “inactive” throughout.

In the case of `CCCCCCCCCCOc1cc2c(=O)c(C(=O)OCC)c[nH]c2cc1OCC`, the viability change, negative = cytotoxic in assay [1] was -0.799% [at 8.39 µM]. For the same molecule, the activity change, negative = cytotoxicity in assay [2] was -0.252% [at 8.39 µM].

`C[C@@H]1C[C@H]2[C@@H]3CCC4=CC(=O)C=C[C@]4(C)[C@@]3(F)[C@@H](O)C[C@]2(C)[C@H]1C(=O)CO`: the Potency result in assay [1] and in assay [2] was “inactive” throughout.

With `CCCC1O[C@@H]2C[C@H]3[C@@H]4CCC5=CC(=O)C=C[C@]5(C)[C@H]4[C@@H](O)C[C@]3(C)[C@]2(C(=O)CO)O1` (stereo partly drawn), the Potency result in assay [1] and in assay [2] was “inactive” in each case.

For the molecule `CC(=O)OCC(COC(C)=O)OC(C)=O`, the Potency result in assay [1] and in assay [2] was “inactive” in each case.

With `CN1C(=O)OC(C)(C)C1=O`, the Potency entry in assay [1] and in assay [2] was “inactive” in each case.

Consider `CC1=NN(c2ccc(C(=O)O)cc2)C(=O)C1`, for which the Potency result in assay [1] and in assay [2] was “inactive” in each case.

In the case of `CCCCOC(=O)CC#N`, the Potency entry in assay [1] and in assay [2] was “inactive” in each case.

For the molecule `Nc1cccc2c1CN(C1CCC(=O)NC1=O)C2=O` (stereo not drawn), the Potency result in assay [1] and in assay [2] was “inactive” in each case.

For the molecule `Fc1ccc([C@@H]2CCNC[C@H]2COc2ccc3c(c2)OCO3)cc1`, the Potency result in assay [1] and in assay [2] was “inactive” in each case.

Turning to `Oc1ccc(CCNCCCCCCNCCc2ccccc2)cc1O`, the Potency entry in assay [1] and in assay [2] was “inactive” in each case.

For `CCCCNC1CC(C)(C)NC(C)(C)C1`, the Potency entry in assay [1] and in assay [2] was “inactive” each time.

For `CC(C)C(=O)Nc1ccc([N+](=O)[O-])c(C(F)(F)F)c1`, the Potency result in assay [1] and in assay [2] was “inactive” throughout.

On to `CCCCCCC(=O)O`, for which the Potency result in assay [1] and in assay [2] was “inactive” each time.

In the case of `O=Cc1c(Cl)cccc1Cl`, the Potency result in assay [1] and in assay [2] was “inactive” in each case.

As for `CCC(C)OC(=O)N1CCCCC1CCO` (stereo not drawn), the Potency result in assay [1] and in assay [2] was “inactive” each time.

On to `COCC(C)OC(C)=O` (stereo not drawn), for which the Potency result in assay [1] and in assay [2] was “inactive” throughout.

As for `COc1ccc(Nc2ccccc2)c(C)c1`, the Potency result in assay [1] and in assay [2] was “inactive” in each case.

On to `Nc1ccc([N+](=O)[O-])c(N)c1`, for which the Potency result in assay [1] and in assay [2] was “inactive” in each case.
